# Source: publication PMC5540273 (PLoS ONE, 2017)
# Test system: FGR
# Conditions: concentration: 1 μM,replicates: in singlicate; n = 1
# 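Note: KINOMEscan kinase panel screen.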
row,SMILES,%Inh [%]
1,C=CC(=O)Nc1cc2c(Nc3ccc(F)c(Cl)c3)ncnc2cc1OCCCN1CCOCC1 [GW781483],14
2,CC(C)Nc1cc(-c2ccc3c(N)n[nH]c3c2)nc(N)n1 [GSK2221681],3
3,COc1ccc(C[C@@H](CN)NC(=O)c2cc(Br)c(-c3ccnc4[nH]ccc34)s2)cc1.Cl.Cl [GSK1389063],53
4,Cc1occc1-c1nc(N)c(OC[C@@H](N)Cc2c[nH]c3ccccc23)cc1-c1cc2c(C)n[nH]c2cn1 [GSK1660450],91.6
5,Cc1ccc2c(-c3ccncc3)c(-c3ccc(F)cc3)nn2c1.Cl [GW461484],0
6,O=C(NCCCN1CCOC1=O)c1cnc(NCc2cc(Cl)ccc2Cl)nc1NC1CCCC1,29
7,Cc1n[nH]c2ccc(-c3cc(OC[C@@H](N)Cc4ccccc4)cnc3-c3ccoc3)cc12.O=C(O)C(F)(F)F.O=C(O)C(F)(F)F [GSK507358],45
8,Cc1cc2cn[nH]c2cc1-c1cccc2c(N)c(C(N)=O)nnc12,50
9,NC(=O)c1cc(-c2ccccc2)cc2c(C3CCNCC3)c[nH]c12 [GSK301362],14
10,CC(C)N1C(=O)Cc2cc(Nc3ncc(C(F)(F)F)c(NCc4cccc(S(C)(=O)=O)c4)n3)ccc21,5
11,O=C(NCCNc1ccnc(NCc2ccc(F)cc2)n1)c1cc2ccccc2s1 [GSK1379944],29
12,CNC(=O)c1ccccc1Sc1ccc2c(/C=C/c3ccccn3)n[nH]c2c1,85
13,Nc1nc(Nc2ccccc2)cc(-c2ccc3c(N)n[nH]c3c2)n1 [GSK2225749],0
14,CCN(CC)CCCCNc1ncc2cc(-c3c(Cl)cccc3Cl)c(NC(=O)NC(C)(C)C)nc2n1,90.3
15,Cc1cc(C(=O)Nc2ccc(Oc3ccc4nc(NC(=O)C5CC5)cn4n3)cc2)nn1-c1ccccc1,59
16,CN(C)CC(O)COc1ccc(Nc2nccc(-c3cnn4nc(N5CCOCC5)ccc34)n2)cc1 (centres unmarked) [GW767488],93.5
17,Cl.Cl.Nc1nc(-c2ccc3c(N)n[nH]c3c2)cc(N2CCCC(NC(=O)c3ccccc3)C2)n1 (centres unmarked) [GSK2286775],8
18,CN(C)CCOc1ccc(-c2cc(-c3c[nH]nc3-c3ccccn3)ccn2)cc1 [GW835314],7
19,C[C@@H]1CCN(C(=O)CC#N)C[C@@H]1N(C)c1ncnc2[nH]ccc12,1
20,Cl.Cl.NC[C@H](CC1CCCCC1)NC(=O)c1cc(Br)c(-c2ccnc3[nH]ccc23)s1 [GSK1581427],33
21,Cl.Cl.NC[C@H](Cc1ccc(C(F)(F)F)cc1)NC(=O)c1cc(Br)c(-c2ccnc3[nH]ccc23)s1 [GSK1487252],31
22,Cl.Oc1cc(-c2nc(-c3ccccc3)[nH]c2-c2ccncc2)ccc1Cl [SB-386023],56
23,C[C@H]1Oc2cc(cnc2N)-c2c(nn(C)c2C#N)CN(C)C(=O)c2ccc(F)cc21,33
24,C[C@@H](Oc1cc(-c2cnn(C3CCNCC3)c2)cnc1N)c1c(Cl)ccc(F)c1Cl,46
25,CCn1c(-c2nonc2N)nc2c(C#CC(C)(C)O)nc(OCCN)cc21.Cl.Cl [GSK902056],30
26,CCN(CC)CCOc1ccc(Nc2ncc3cc(-c4c(Cl)cccc4Cl)c(=O)n(C)c3n2)cc1 [SB-601273],100
